Outcome and AC50 data for six compounds are collected here from PubChem BioAssay (EPA / NIEHS).

Molecules are shown by their SMILES. Inconclusive results are not listed. Some compounds were tested as several samples or in several runs, with calls that do not always agree. Active and inactive are the calls of the source. The calls were made as follows, unless noted: active = hit-call score of the fitted dose curve at least 0.9, where 1 is the maximum; inconclusive = response in the unintended direction; inactive = score below 0.9.

Read-out in assay [1]: glucuronosyltransferase (UGT1A1), UGT1A1 (gene 54658)
Briefly: CLD_UGT1A1_6hr: CellzDirect (CLD) Gene Expression Assay for glucuronosyltransferase (UGT1A1) at 6 hours (AID 2283672). Put shortly:
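Primary human hepatocytes from two donor preparations, dosed with fresh solutions in 0.2% DMSO, harvested at 6 h. UGT1A1 mRNA measured by qNPA chemiluminescence; induction fitted upward versus DMSO.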

Read-out in assay [2]: xenobiotic metabolism (CYP1A1), CYP1A1 (gene 1543)
Kind of assay: CLD_CYP1A1_24hr: CellzDirect (CLD) Gene Expression Assay for xenobiotic metabolism (CYP1A1) at 24 hours (AID 2283673). The method in brief: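 Primary human hepatocytes dosed daily with fresh solutions in 0.2% DMSO vehicle. mRNA measured at 24 h by quantitative nuclease protection assay with chemiluminescence; gain-of-signal fit versus DMSO, with morphology-based cytotoxicity flags.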

Read-out in assay [3]: Cytochrome P450 2B6 (Homo sapiens) (UniProt P20813)
Briefly: CLD_CYP2B6_6hr: CellzDirect (CLD) Gene Expression Assay for xenobiotic metabolism (CYP2B6) at 6 hours (AID 2283677).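 Also: actives raise CYP2B6 transcript above DMSO baseline so AC50 marks an inducer.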 The method in brief: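 Primary human hepatocytes dosed with chemicals at multiple concentrations, vehicle 0.2% DMSO; CYP2B6 mRNA induction measured 6 h after dosing by quantitative nuclease protection assay with chemiluminescence, gain of signal fitted relative to DMSO.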

A short description of assay [4]: CCTE_Padilla_ZF_144hpf_TERATOSCORE: (Legacy) CCTE's 144 Hour Post-fertilization zebrafish Assay Teratoscore, Padilla Lab (AID 2283679; active = hit-call score of the fitted dose curve at least 0.9, where 1 is the maximum; inactive = score below 0.9;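 as to AC50: zebrafish embryos with chorions exposed by immersion from 6-8 hpf to 5 dpf with daily renewal; teratogenicity score from eye scoring of death hatching and malformations at 144 hpf; higher score means more developmental defects relative to DMSO baseline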). Put shortly:
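Larvae scored by eye at 144 hpf for death, hatching and malformations after a day in clean Hanks'. Before that, daily-renewed exposure at 80 uM (0.4% DMSO, 26C) from roughly 6-8 hpf through 5 dpf, 4 embryos per chemical.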

Read-out in assay [5]: Cytochrome P450 3A4 (Homo sapiens) (UniProt P08684)
Kind of assay: CLD_CYP3A4_6hr: CellzDirect (CLD) Gene Expression Assay for xenobiotic metabolism (CYP3A4) at 6 hours (AID 2283680). Put shortly: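 Primary human hepatocytes (two donor preparations) dosed; CYP3A4 mRNA harvested at 6 h and quantified by qNPA chemiluminescence. Gain of signal fitted against 0.2% DMSO vehicle; cytotoxicity flagged by phase-contrast morphology.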

Read-out in assay [6]: Glyceraldehyde-3-phosphate dehydrogenase (Homo sapiens) (UniProt P04406)
Kind of assay: CLD_GAPDH_6hr: CellzDirect (CLD) Gene Expression Assay for Baseline Control (Glyceraldehyde 3-phosphate dehydrogenase) at 6 hours (AID 2283681).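 Also: active means increased signal relative to DMSO vehicle.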 Put shortly: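 Primary human hepatocytes from two donor preparations, dosed at multiple concentrations with 0.2% DMSO vehicle; GAPDH mRNA measured 6 h after dosing by chemiluminescent quantitative nuclease protection assay (qNPA) on denatured lysates. Serves as background control; cytotoxicity annotated by morphology.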

Read-out in assay [7]: xenobiotic metabolism (CYP1A2), CYP1A2 (gene 1544)
Kind of assay: CLD_CYP1A2_24hr: CellzDirect (CLD) Gene Expression Assay for xenobiotic metabolism (CYP1A2) at 24 hours (AID 2283683). Put shortly: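 Primary human hepatocytes from two donor preparations dosed daily with multiple concentrations of chemical, 0.2% DMSO vehicle. CYP1A2 mRNA at 24 h quantified by qNPA chemiluminescence; gain of signal analyzed relative to DMSO. Cytotoxicity flagged by phase-contrast morphology.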

Read-out in assay [8]: ABC Transporter (ABCB1), ABCB1 (gene 5243)
Kind of assay: CLD_ABCB1_24hr: CellzDirect (CLD) Gene Expression Assay for ABC Transporter (ABCB1) at 24 hours (AID 2283684). Put shortly:
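Primary human hepatocytes, two donor preparations, dosed daily with fresh solutions; vehicle 0.2% DMSO; harvested at 24 h. ABCB1 mRNA measured by quantitative nuclease protection assay (chemiluminescence); morphology-based cytotoxicity annotated.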

Read-out in assay [9]: Cytochrome P450 3A4 (Homo sapiens) (UniProt P08684)
Briefly: CLD_CYP3A4_24hr: CellzDirect (CLD) Gene Expression Assay for xenobiotic metabolism (CYP3A4) at 24 hours (AID 2283689). Put shortly:
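Primary human hepatocytes from two donors dosed daily with fresh compound for two days, 0.2% DMSO vehicle. CYP3A4 mRNA at 24 hr by qNPA chemiluminescence; gain-of-signal fit versus DMSO, cytotoxicity flagged by morphology.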

Read-out in assay [10]: organic anion transporter (SLCO1B1), SLCO1B1 (gene 10599)
Briefly: CLD_SLCO1B1_24hr: CellzDirect (CLD) Gene Expression Assay for organic anion transporter (SLCO1B1) at 24 hours (AID 2283690). The method in brief: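 Primary human hepatocytes (two donor preparations) dosed daily for two days with chemicals at multiple concentrations, 0.2% DMSO vehicle. SLCO1B1 mRNA at 24 h measured by qNPA chemiluminescence; induction fitted relative to DMSO.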

Read-out in assay [11]: HMG-CoA synthase (HMGCS2), HMGCS2 (gene 3158)
Briefly: CLD_HMGCS2_24hr: CellzDirect (CLD) Gene Expression Assay for HMG-CoA synthase (HMGCS2) at 24 hours (AID 2283691). Put shortly:
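Primary human hepatocytes from two donor preparations, dosed daily with fresh solutions; vehicle 0.2% DMSO, 24 h harvest. HMGCS2 mRNA quantified by qNPA with S1 nuclease digestion and chemiluminescence; gain fitted versus DMSO, cytotoxicity annotated by morphology.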

Read-out in assay [12]: alkyl and aryl transferase (GSTA2), GSTA2 (gene 2939)
Briefly: CLD_GSTA2_24hr: CellzDirect (CLD) Gene Expression Assay for alkyl and aryl transferase (GSTA2) at 24 hours (AID 2283693). Put shortly:
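Primary human hepatocytes (two donor preparations) dosed daily for two days with chemicals at multiple concentrations (vehicle 0.2% DMSO); GSTA2 mRNA at 24 h measured by qNPA chemiluminescence, gain-of-signal versus DMSO.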

Read-out in assay [13]: Cytochrome P450 2B6 (Homo sapiens) (UniProt P20813)
Briefly: CLD_CYP2B6_48hr: CellzDirect (CLD) Gene Expression Assay for xenobiotic metabolism (CYP2B6) at 48 hours (AID 2283699).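 Also: actives raise transcript level above DMSO so potency reflects induction.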 Put shortly: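 Primary human hepatocytes dosed daily for two days over multiple concentrations, 0.2% DMSO vehicle; CYP2B6 mRNA quantified at 48 h by qNPA chemiluminescence. Induction fitted as gain of signal versus DMSO; cytotoxicity annotated by morphology.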

Read-out in assay [14]: HMG-CoA synthase (HMGCS2), HMGCS2 (gene 3158)
Kind of assay: CLD_HMGCS2_6hr: CellzDirect (CLD) Gene Expression Assay for HMG-CoA synthase (HMGCS2) at 6 hours (AID 2283682).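 Also: actives raise HMGCS2 transcript above the 0.2% DMSO vehicle baseline.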 The method in brief: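 Primary human hepatocytes dosed daily with fresh chemical, 0.2% DMSO vehicle; HMGCS2 mRNA measured at 6 h by qNPA chemiluminescence. Gain of signal fitted against DMSO; cytotoxicity flagged from phase-contrast morphology.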

Read-out in assay [15]: Cytochrome P450 2B6 (Homo sapiens) (UniProt P20813)
Briefly: CLD_CYP2B6_24hr: CellzDirect (CLD) Gene Expression Assay for xenobiotic metabolism (CYP2B6) at 24 hours (AID 2283686). The method in brief: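 Primary human hepatocytes dosed daily for two days with fresh solutions, harvested at 24 hours; mRNA induction quantified by qNPA chemiluminescence, gain of signal vs 0.2% DMSO vehicle. Cytotoxicity annotated from phase-contrast morphology.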

Read-out in assay [16]: Cytochrome P450 2C19 (Homo sapiens) (UniProt P33261)
Kind of assay: CLD_CYP2C19_24hr: CellzDirect (CLD) Gene Expression Assay for xenobiotic metabolism (CYP2C19) at 24 hours (AID 2283687).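 Also: activity means mRNA induction above DMSO vehicle baseline.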 The method in brief:
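Primary human hepatocytes (two donor preparations) dosed daily with fresh test chemical in 0.2% DMSO vehicle; CYP2C19 mRNA induction measured at 24 h by quantitative nuclease protection assay with chemiluminescence, fitted for gain of signal versus DMSO.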

Read-out in assay [17]: Cytochrome P450 2C9 (Homo sapiens) (UniProt P11712)
Briefly: CLD_CYP2C9_24hr: CellzDirect (CLD) Gene Expression Assay for xenobiotic metabolism (CYP2C9) at 24 hours (AID 2283688). Put shortly:
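Primary human hepatocytes from two donor preparations, dosed daily for two days at multiple concentrations; vehicle 0.2% DMSO. CYP2C9 mRNA induction at 24 h measured by qNPA chemiluminescence relative to DMSO; cytotoxicity annotated from morphology.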

Read-out in assay [18]: Cytochrome P450 2C19 (Homo sapiens) (UniProt P33261)
Kind of assay: CLD_CYP2C19_6hr: CellzDirect (CLD) Gene Expression Assay for xenobiotic metabolism (CYP2C19) at 6 hours (AID 2283678). The method in brief: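 Primary human hepatocytes from two donor preparations were dosed daily, with 0.2% DMSO as vehicle, and harvested 6 h after dosing. CYP2C19 mRNA induction was measured by qNPA chemiluminescence and fitted as gain of signal against DMSO.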

Sequence of Cytochrome P450 3A4 (Homo sapiens) (P08684 whole entry, looked up): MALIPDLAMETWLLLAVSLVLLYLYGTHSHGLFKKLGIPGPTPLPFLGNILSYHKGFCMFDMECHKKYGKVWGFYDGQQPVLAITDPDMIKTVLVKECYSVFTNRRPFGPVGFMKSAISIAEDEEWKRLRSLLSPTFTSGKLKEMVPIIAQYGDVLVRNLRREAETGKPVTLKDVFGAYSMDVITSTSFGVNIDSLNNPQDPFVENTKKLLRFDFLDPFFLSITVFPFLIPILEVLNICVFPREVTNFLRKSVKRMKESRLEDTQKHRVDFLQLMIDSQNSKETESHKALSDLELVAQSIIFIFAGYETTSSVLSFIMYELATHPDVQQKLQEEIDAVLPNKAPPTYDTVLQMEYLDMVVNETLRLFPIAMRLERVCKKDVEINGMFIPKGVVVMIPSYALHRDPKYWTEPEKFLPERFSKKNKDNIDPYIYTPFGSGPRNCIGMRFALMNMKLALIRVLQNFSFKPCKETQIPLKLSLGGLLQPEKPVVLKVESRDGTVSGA
Sequence of Glyceraldehyde-3-phosphate dehydrogenase (Homo sapiens) (P04406 whole entry, looked up): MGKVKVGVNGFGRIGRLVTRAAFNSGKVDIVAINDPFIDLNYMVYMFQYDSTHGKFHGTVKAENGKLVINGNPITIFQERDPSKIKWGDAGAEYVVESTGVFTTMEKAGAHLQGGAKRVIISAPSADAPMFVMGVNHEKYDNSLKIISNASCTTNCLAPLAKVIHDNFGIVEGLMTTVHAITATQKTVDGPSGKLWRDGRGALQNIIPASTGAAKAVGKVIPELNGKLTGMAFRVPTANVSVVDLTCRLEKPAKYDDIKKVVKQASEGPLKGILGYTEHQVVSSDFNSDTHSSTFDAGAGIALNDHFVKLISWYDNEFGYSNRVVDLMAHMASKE
Sequence of Cytochrome P450 2C19 (Homo sapiens) (P33261 whole entry, looked up): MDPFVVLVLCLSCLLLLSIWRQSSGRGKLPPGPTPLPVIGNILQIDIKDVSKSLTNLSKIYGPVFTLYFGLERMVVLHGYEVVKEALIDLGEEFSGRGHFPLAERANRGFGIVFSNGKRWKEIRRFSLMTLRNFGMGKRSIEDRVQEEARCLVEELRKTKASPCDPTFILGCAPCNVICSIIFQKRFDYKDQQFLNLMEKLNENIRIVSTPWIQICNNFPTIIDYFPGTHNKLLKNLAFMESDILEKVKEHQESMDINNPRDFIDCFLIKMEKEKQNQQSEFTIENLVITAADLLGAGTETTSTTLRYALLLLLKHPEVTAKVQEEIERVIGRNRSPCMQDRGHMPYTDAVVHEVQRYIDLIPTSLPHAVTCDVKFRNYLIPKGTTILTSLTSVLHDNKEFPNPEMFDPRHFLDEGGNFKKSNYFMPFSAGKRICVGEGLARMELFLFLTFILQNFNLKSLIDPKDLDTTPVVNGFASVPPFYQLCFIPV

With `Cc1c(F)c(F)c(COC(=O)C2C(/C=C(\Cl)C(F)(F)F)C2(C)C)c(F)c1F` (configuration not stated), the result in assay [1], in [2], in assay [5], in assay [6], in assay [7] and in assay [8] was inactive. In addition, the compound was called inactive in [10], in [11] and in assay [12]. For the same compound, the AC50 – broadly, the midpoint of the concentration-response curve, whichever way the signal moves – in [3] was 20000 nM (active); in assay [4], 6.76 nM (active); in assay [9], 5740 nM (active); in [13], 4390 nM (active).
As for `N#CC(CCc1ccc(Cl)cc1)(Cn1cncn1)c1ccccc1` (configuration not stated), the result in [1], in assay [5], in [14], in assay [8], in [16] and in assay [17] was inactive. For the same compound, the call in assay [12] was inactive. The AC50 is 2640 nM (active) in assay [2]; 446 nM (active) in [3]; 25800 nM (active) in assay [4]; 1240 nM (active) in [7]; 389 nM (active) in [15]; 1900 nM (active) in assay [9]. Also, in assay [13], the AC50 is 434 nM (active).
Turning to `O=C(O)c1nc(Cl)ccc1Cl`, the call in assay [1], in assay [3], in assay [18], in [4], in assay [6] and in [7] was inactive. Besides, the compound was called inactive in [16], in [9], in [10], in [11] and in [12]. Further, the AC50 was 7870 nM (active) in [2], 1890 nM (active) in assay [14], 9480 nM (active) in assay [7] and 4400 nM (active) in [13].
Regarding `CC(C)C1(C)N=C(c2nc3ccccc3cc2C(=O)O)NC1=O` (configuration not stated), the call in assay [1], in [2], in assay [3], in assay [18], in assay [4] and in [5] was inactive. In addition, the outcome in assay [6], in assay [14], in assay [7], in assay [16], in [9] and in assay [10] was inactive. Further, the compound was called inactive in assay [11] and in assay [12]. In [13], the AC50 was 0.357 nM (active).
As for `N#Cc1nn(-c2c(Cl)cc(C(F)(F)F)cc2Cl)c(N)c1S(=O)C(F)(F)F` (configuration not stated), the result in [1], in assay [2], in [5], in assay [6], in assay [14] and in [8] was inactive. Also, the compound was classed as inactive in assay [12]. For the same compound, the AC50 in [3] was 2910 nM (active); in assay [4], 31100 nM (active); in [9], 1890 nM (active); in [13], 1900 nM (active).
On to `COc1nc(NC(C)C)nc(NC(C)C)n1`, for which the outcome in assay [1], in [18], in [4], in assay [5], in assay [6] and in assay [8] was inactive. Also, the compound was called inactive in assay [15], in assay [16] and in assay [17]. The AC50 is 3470 nM (active) in [2]; 4180 nM (active) in assay [3]; 3610 nM (active) in assay [7]; 1900 nM (active) in assay [9]; 5980 nM (active) in assay [13].
